Compounds with a hit are over-represented: about 4.1% of the library has one in this group of screens.
ssDAF-12 act: activators of S. stercoralis DAF-12 nuclear receptor | HEK293 ssDAF-12/GRIP1 lit1-tk-luc reporter, luminescence; % of 3 µM dafachronic acid response | activation, % at 6.8 µM | 370,000 tested, 1% active;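 active = activation above the mean over all tested compounds plus 3 SD, cut at about 0.9% in these data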
hcDAF-12 act: H. contortus DAF-12 activation, primary screen | HEK293 hcDAF-12 lit1-tk-luc reporter, luminescence; 0% DMSO, 100% Δ7-dafachronic acid | activation, % at 6.8 µM | 370,000 tested, 1.4% active;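 active = activation above the mean of all tested compounds plus 3 SD, cut at about 5.5% in these data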
DAX1 inh-1: DAX1 (NR0B1) inhibition, primary screen. AID 652010. 370,000 tested, 1.1% active. HEK293T StAR-luciferase reporter, SF-1/DAX-1 repression relief. inhibition, % at 6.8 µM;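 active = inhibition above the mean over all tested compounds plus 3 SD, cut at about 3.6% in these data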;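 also: higher inhibition means more luminescence from relief of DAX-1 repression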
hgDAF-12 ag: hgDAF-12 agonism, primary luciferase screen | HEK293 GAL4-hgDAF12 UAS-luciferase reporter, agonist luminescence; normalized to butyrate control | activation, % at 6.8 µM | 370,000 tested, 1.8% active;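 active = activation above a cutoff set at the mean of all screened compounds plus 3 SD, cut at about 10% in these data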
DAX1 inh-2: inhibits human nuclear receptor DAX1 | P51843 | HEK293 Gal4-DAX1 luciferase reporter, luminescence | inhibition, % at 6.75 µM | 340,000 tested, 0.99% active;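 active = inhibition above the mean over all tested compounds plus 3 SD, cut at about 4.2% in these data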;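 also: inhibition shows as a rise in luminescence from relieved DAX1 repression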
Target sequence (P51843 207-470 limits assumed): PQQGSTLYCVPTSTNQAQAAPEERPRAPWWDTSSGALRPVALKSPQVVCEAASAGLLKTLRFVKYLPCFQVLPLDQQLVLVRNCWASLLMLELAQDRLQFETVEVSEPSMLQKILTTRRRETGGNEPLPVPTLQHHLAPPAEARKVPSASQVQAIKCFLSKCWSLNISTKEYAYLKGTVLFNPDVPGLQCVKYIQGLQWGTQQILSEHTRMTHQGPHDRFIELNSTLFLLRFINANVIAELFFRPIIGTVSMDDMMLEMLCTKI
hgDAF12 ag: confirmation of H. glycines DAF-12 agonists; shares compounds with hgDAF-12 ag; HEK293 GAL4-hgDAF12 luciferase reporter, agonist mode; percent of butyrate response; activation, % at 6.8 µM; 3,300 tested, 80% active;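 active = mean activation over triplicate wells above the hit cutoff derived from the earlier primary screen, cut at about 11% in these data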
LXRb DAF12 ctr: activates human LXR-beta, counter-screen for DAF-12 agonists; 3,300 tested, under 10 active; activation, % at 6.8 µM; HEK293 Gal4-LXR luciferase reporter, 24 h; shares compounds with hgDAF-12 ag;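 active = mean activation of the triplicate above a set limit carried over from the primary screen, none filed active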
Target sequence (P55055 whole entry, looked up, the tested form may be a part): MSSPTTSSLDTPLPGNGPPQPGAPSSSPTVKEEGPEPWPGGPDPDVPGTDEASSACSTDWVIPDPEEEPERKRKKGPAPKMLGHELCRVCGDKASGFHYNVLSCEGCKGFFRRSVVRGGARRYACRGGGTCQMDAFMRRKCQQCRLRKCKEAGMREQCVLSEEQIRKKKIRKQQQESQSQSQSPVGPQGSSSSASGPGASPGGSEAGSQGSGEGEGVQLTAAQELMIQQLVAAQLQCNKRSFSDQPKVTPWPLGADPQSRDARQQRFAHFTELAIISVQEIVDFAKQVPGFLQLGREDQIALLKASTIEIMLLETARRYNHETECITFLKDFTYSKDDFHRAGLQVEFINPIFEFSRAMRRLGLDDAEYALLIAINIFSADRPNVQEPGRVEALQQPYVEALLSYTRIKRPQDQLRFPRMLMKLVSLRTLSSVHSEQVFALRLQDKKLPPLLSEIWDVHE
Each line names hits and unclear results; the compound was inactive in the other large screens (follow-up assays come after a bar, where shown).

C=CCN1[C@@H](C)[C@H](c2ccccc2)Oc2cccc(NCC(C)C)c2S1(=O)=O	none (no result: DAX1 inh-2)
O=C(N/N=C/c1ccncc1)c1cccs1	none (no result: ssDAF-12 act, hcDAF-12 act, DAX1 inh-1, hgDAF-12 ag)
CC(=O)NCCC(=O)Nc1nc2ccc(Oc3ccccc3)cc2s1	hgDAF-12 ag 21 | hgDAF12 ag 15 | LXRb DAF12 ctr inactive
CCOC(=O)CC[C@@H]1CC[C@]2(CCCN(C(=O)C(C)(C)C)C2)O1	none (no result: DAX1 inh-2)
COc1ccccc1NC(=O)c1ccc(COc2ccc3c(c2)CCC3)cc1	none
Cc1ccc(NC(=O)c2scc3c2CCCC3)cc1	hcDAF-12 act 6.2, hgDAF-12 ag 23, DAX1 inh-2 4.6 | hgDAF12 ag 15 | LXRb DAF12 ctr inactive
Cc1nc2cc(NC(=O)Nc3ccc(Br)cc3)ccc2o1	hgDAF-12 ag 13.4 | hgDAF12 ag inactive | LXRb DAF12 ctr inactive
CNc1ncc(C(=O)c2ccc(Br)cc2)s1	hgDAF-12 ag 26 | hgDAF12 ag 16 | LXRb DAF12 ctr inactive
C/C(=N\NC(=O)c1ccc(C)cc1C)c1ccc(-n2ccnc2)cc1	hgDAF-12 ag 14 | hgDAF12 ag inactive | LXRb DAF12 ctr inactive
O=c1cc(-c2ccc(O)cc2)oc2cc(O)cc(O)c12	DAX1 inh-1 3.8, hgDAF-12 ag 18.4 | hgDAF12 ag inactive | LXRb DAF12 ctr inactive
O=C(Nc1ccc(C(O)(C(F)(F)F)C(F)(F)F)cc1)c1ccc(Cl)cc1	hgDAF-12 ag 14 (no result: DAX1 inh-1, DAX1 inh-2) | hgDAF12 ag inactive | LXRb DAF12 ctr inactive
c1ccn2cc(CSc3nnc4ccccn34)nc2c1	ssDAF-12 act 1.1, DAX1 inh-1 3.8, hgDAF-12 ag 14.3 | hgDAF12 ag 14.5 | LXRb DAF12 ctr inactive
COC(=O)c1ccccc1NC(=O)C1CCCC1	none
CC(=O)Nc1ccc(OCC[n+]2cccc(C(N)=O)c2)cc1	hgDAF-12 ag 20 (no result: DAX1 inh-2) | hgDAF12 ag inactive | LXRb DAF12 ctr inactive
Cc1ccc(NC(=O)Nc2ccc(F)cc2)cc1Cl	hgDAF-12 ag 15 | hgDAF12 ag 11 | LXRb DAF12 ctr inactive
COc1ccc(S(=O)(=O)N2CCN(Cc3c[nH]c4ccccc34)CC2)cc1	none
Cn1cc(SCC(=O)Nc2nccs2)c2ccccc21	DAX1 inh-1 4.4, hgDAF-12 ag 20 | hgDAF12 ag 14 | LXRb DAF12 ctr inactive
N#Cc1c(N)[nH]c(C(=O)c2ccccc2)c1-c1ccc(Br)cc1	none (no result: DAX1 inh-2)
Fc1ccc(F)c(Cn2ccc3ccc(-c4ccc5ccn(Cc6cc(F)ccc6F)c5c4)cc32)c1	none (no result: DAX1 inh-2)
COc1ccc(C2=Nc3ccccc3N(C(=O)c3ccc4c(c3)OCO4)C2C(=O)Nc2c(C)cccc2C)cc1 (stereo unspecified)	hgDAF-12 ag 14 (no result: DAX1 inh-2) | hgDAF12 ag inactive | LXRb DAF12 ctr inactive
c1nc(NCC2CCCOC2)c2cc(-c3ccc4c(c3)OCO4)ccc2n1 (stereo unspecified)	none (no result: DAX1 inh-1, DAX1 inh-2)
CCc1ccc(NC2=NCC(c3ccccc3)S2)cc1 (stereo unspecified)	hgDAF-12 ag 13 | hgDAF12 ag 11 | LXRb DAF12 ctr inactive
COC(=O)c1cccc(NC(=O)c2cccc(-n3cnnn3)c2)c1	none
CC(C)=CCC/C(C)=C/C[C@]12C[C@H](C(=O)O)N(C(=O)OC(C)(C)C)[C@@H]1N(C(=O)OC(C)(C)C)c1ccccc12	none (no result: DAX1 inh-1, DAX1 inh-2)
Cc1ccc(-n2c(SCC(=O)Nc3ccc(OCc4ccccc4)cc3)nnc2-c2ccccc2)cc1	none (no result: DAX1 inh-2)
N/C(=N\OC(=O)Cc1ccccc1[N+](=O)[O-])c1ccncc1	none
COc1c(C)cccc1C(=O)Nc1ccc(N2CCOCC2)c(Cl)c1	hgDAF-12 ag 21 | hgDAF12 ag 15 | LXRb DAF12 ctr inactive
CC(=O)N1CCc2cc(N=NC3=C(O)CC(C)(C)CC3=O)ccc21	DAX1 inh-1 3.9, hgDAF-12 ag 14.9 | hgDAF12 ag 16.9 | LXRb DAF12 ctr inactive
COc1cccc(C(=O)N[C@@H](CC(C)C)C(=O)N2CCC[C@H]2C(=O)NCc2ccccc2)c1	none (no result: DAX1 inh-2)
Cc1ccc(CONC(=O)c2ccccc2)cc1	hgDAF-12 ag 15 | hgDAF12 ag 11 | LXRb DAF12 ctr inactive
Cc1cc(OCc2cc(C(=O)NC(C)c3cnn(C)c3)no2)cc(C)c1Cl (stereo unspecified)	hgDAF-12 ag 16.0 | hgDAF12 ag 13.2 | LXRb DAF12 ctr inactive
COc1cccc(NC(=O)Cn2cc3c(n2)CCCCC3)c1	none
Cc1cccc(NC(=O)CCS(=O)(=O)c2ccccc2)c1C	none (no result: DAX1 inh-2)
O=c1[nH]n(-c2ccc(F)cc2)c2ncccc12	none
CNc1nc(-c2ccc3c(c2)CCN3C(=O)c2ccccc2C)cs1	hgDAF-12 ag 21.1 | hgDAF12 ag 15.2 | LXRb DAF12 ctr inactive
N#CCC[C@@H]1CC[C@]2(CCCN(Cc3ccc(Cl)cc3)C2)O1	none (no result: DAX1 inh-2)
COc1ccccc1-c1cc(C(=O)N2CCOCC2)no1	hgDAF-12 ag 17 | hgDAF12 ag 12 | LXRb DAF12 ctr inactive
Cc1cc(/C=C(\C#N)C(=O)O)c(C)n1C1CC1	none
Cc1ccc(C(=O)Nc2ccc(N3CCN(S(C)(=O)=O)CC3)cc2)cc1C	none (no result: DAX1 inh-2)
COc1cccc(-c2nnc(SCC(=O)OC(C)C)n2-c2ccc(Cl)cc2)c1	none (no result: DAX1 inh-2)
CCc1ccc(OCC(=O)N/N=C/c2cc([N+](=O)[O-])ccc2N2CCCCCC2)cc1	none
O=C(c1ccc(CS(=O)(=O)c2ccc(Br)cc2)o1)N1CCN(c2ccccn2)CC1	none
CCCC(=O)N=C1SC2CS(=O)(=O)CC2N1c1ccc(-c2nc3ccc(C)cc3s2)cc1 (stereo unspecified)	hcDAF-12 act 6.0, hgDAF-12 ag 18 | hgDAF12 ag inactive | LXRb DAF12 ctr inactive
COc1ccccc1NS(=O)(=O)c1cccc(C(=O)NCC(c2ccco2)N2CCCC2)c1 (stereo unspecified)	none
Cc1c(C(=O)NCCc2ccccc2)oc2ccc(S(=O)(=O)N3CCOCC3)cc12	none
CS(=O)(=O)Nc1ccc2c(c1)ncn2CCc1ccccc1	none
Cn1c(SCC2CCCCC2)nnc1-c1ccco1	hgDAF-12 ag 15 (no result: DAX1 inh-2) | hgDAF12 ag 15 | LXRb DAF12 ctr inactive
COc1cc(NC(=O)Cn2ccsc2=N)c(C)cc1[N+](=O)[O-]	none
O=C(Nc1ccccn1)c1ccc(Br)s1	hgDAF-12 ag 16 | hgDAF12 ag 13 | LXRb DAF12 ctr inactive
COC(=O)[C@]12C[C@H](CC(=O)N3CCN(C(=O)c4ccco4)CC3)C(=O)N(Cc3cccc4ccccc34)C1=C[C@H](C1CCCC1)O[C@@H]2C	none (no result: DAX1 inh-2)
COc1ccccc1NC(=O)NCC1CC1(Cl)Cl (stereo unspecified)	none
